Experimental data reported in PubChem BioAssay (EPA / NIEHS).
Results filed as inconclusive are left out. Activity calls are given as the source filed them. The calls were made as follows, unless noted: active = hit-call score of the fitted dose curve at least 0.9, where 1 is the maximum; inactive = score below 0.9.

Experiments:
[1] = biological target: Oxysterols receptor LXR-alpha (Homo sapiens) (UniProt Q13133); assay: ATG_LXRa_TRANS: Attagene TRANS-FACTORIAL HepG2 Assay for human Liver X Receptor alpha (LXRa) (AID 2282980; active = hit-call score of the fitted dose curve at least 0.9, where 1 is the maximum); details: HepG2 Attagene TRANS reporter, LXRa transactivation
In short: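 Read-out: reporter transcript levels by RT-PCR plus capillary electrophoresis, fluorescence intensity. Transiently transfected HepG2, exogenous NR-GAL4 chimera, GAL4-UAS reporters; 24 h compound exposure. Activity = increase over DMSO negative control.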

[2] = ATG_M_06_TRANS: Attagene TRANS-FACTORIAL HepG2 Assay for M06 Transcription Factor (Internal Marker) (AID 2282983; active = hit-call score of the fitted dose curve at least 0.9, where 1 is the maximum); details: HepG2 Attagene TRANS M06 internal marker reporter
In short: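 After a 24 h chemical treatment of transfected HepG2, RNA underwent DNase I treatment, reverse transcription and reporter-specific PCR; labelled, HpaI-digested products were sized by capillary electrophoresis. Signal increase relative to DMSO defined activity.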

[3] = biological target: Transcriptional activator Myb (Homo sapiens) (UniProt P10242); assay: ATG_Myb_CIS: Attagene CIS-FACTORIAL HepG2 Assay for human Myeloblastosis (Myb) Proto-Oncogene Transcription Factor (AID 2282986); details: HepG2 Attagene CIS-FACTORIAL Myb reporter transcription; actives raise or lower the signal
In short: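 Using HepG2 liver cells bearing transiently transfected cis-promoter reporter constructs, the assay measures induction or loss of reporter mRNA after 24 hours of dosing. Detection used fluorescently labeled RT-PCR products separated by capillary electrophoresis.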

[4] = biological target: Nuclear respiratory factor 1 (Homo sapiens) (UniProt Q16656); assay: ATG_NRF1_CIS: Attagene CIS-FACTORIAL HepG2 Assay for human Nuclear Respiratory Factor 1 (NRF1) Orphan Gene (AID 2282987); details: HepG2 NRF1 cis-element reporter, Attagene multiplex; actives raise or lower the signal
In short: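 Reporter mRNA induction or loss in HepG2 cells after 24 h dosing; cis-regulated reporter constructs report endogenous transcription-factor activity. Quantified by RT-PCR/capillary electrophoresis fluorescence, DMSO-referenced.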

[5] = ATG_NFI_CIS: Attagene CIS-FACTORIAL HepG2 Assay for human Nuclear Factor I (NFI) (AID 2282989); details: HepG2 cis-regulatory reporter, NFI response element transcription; actives raise or lower the signal
In short: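 Reporter transcripts were measured by RT-PCR with fluorescent primer extension and capillary electrophoresis 24 h post-treatment. HepG2 cells carried transiently transfected cis-regulated reporter constructs reporting endogenous factor activity; gain or loss fitted against DMSO baseline.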

[6] = biological target: Oxysterols receptor LXR-beta (Homo sapiens) (UniProt P55055); assay: ATG_LXRb_TRANS: Attagene TRANS-FACTORIAL HepG2 Assay for human Liver X Receptor beta (LXRb) (AID 2282981; active = hit-call score of the fitted dose curve at least 0.9, where 1 is the maximum); details: HepG2 Attagene TRANS GAL4-LXRb reporter, mRNA
In short: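 In this TRANS format, exogenous chimeric NR-Gal4 protein activity, not endogenous factors, drives reporter expression in transfected human HepG2 cells. Exposure lasted 24 h; reporter mRNA was read by fluorescent capillary electrophoresis.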

[7] = biological target: Hepatocyte nuclear factor 4-alpha (Homo sapiens) (UniProt P41235); assay: ATG_HNF4a_TRANS: Attagene TRANS-FACTORIAL HepG2 Assay for human Hepatocyte Nuclear Factor 4 alpha (HNF4a) (AID 2282982; active = hit-call score of the fitted dose curve at least 0.9, where 1 is the maximum); details: HepG2 HNF4a transactivation reporter, mRNA readout
In short: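 Cells used were human HepG2, transiently carrying GAL4-UAS reporter units read out against exogenous NR-GAL4 chimeras. Reporter transcript levels after 24 h dosing were quantified by fluorescent RT-PCR and capillary electrophoresis.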

[8] = ATG_M_32_TRANS: Attagene TRANS-FACTORIAL HepG2 Assay for M32 Transcription Factor (Internal Marker) (AID 2282984; active = hit-call score of the fitted dose curve at least 0.9, where 1 is the maximum;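 also: transcript level of a background control reporter unit measured by RT-PCR and capillary electrophoresis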); details: HepG2 Attagene TRANS M32 internal marker reporter
In short: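 Human hepatoma HepG2, transient MRTU transfection, 24 h treatment. RNA → RT-PCR → fluorescent primer extension → HpaI digest (2 h, 37 C) → CE. Positive-direction fit vs DMSO.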

[9] = biological target: Nuclear receptor subfamily 4 group A member 2 (Homo sapiens) (UniProt P43354); assay: ATG_NURR1_TRANS: Attagene TRANS-FACTORIAL HepG2 Assay for human Nuclear Receptor Related Protein 1 (NURR1) (AID 2282985; active = hit-call score of the fitted dose curve at least 0.9, where 1 is the maximum); details: HepG2 Attagene TRANS reporter, mRNA readout
In short: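 After 24 h chemical dosing, total RNA from transiently transfected HepG2 cells was reverse-transcribed and reporter cDNA PCR-amplified, FAM-labelled and analysed by capillary electrophoresis. Activity fitted in positive direction, DMSO as negative control.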

Measured: AC50

Sequence of Oxysterols receptor LXR-alpha (Homo sapiens) (Q13133 whole entry, looked up, the tested form may be a part): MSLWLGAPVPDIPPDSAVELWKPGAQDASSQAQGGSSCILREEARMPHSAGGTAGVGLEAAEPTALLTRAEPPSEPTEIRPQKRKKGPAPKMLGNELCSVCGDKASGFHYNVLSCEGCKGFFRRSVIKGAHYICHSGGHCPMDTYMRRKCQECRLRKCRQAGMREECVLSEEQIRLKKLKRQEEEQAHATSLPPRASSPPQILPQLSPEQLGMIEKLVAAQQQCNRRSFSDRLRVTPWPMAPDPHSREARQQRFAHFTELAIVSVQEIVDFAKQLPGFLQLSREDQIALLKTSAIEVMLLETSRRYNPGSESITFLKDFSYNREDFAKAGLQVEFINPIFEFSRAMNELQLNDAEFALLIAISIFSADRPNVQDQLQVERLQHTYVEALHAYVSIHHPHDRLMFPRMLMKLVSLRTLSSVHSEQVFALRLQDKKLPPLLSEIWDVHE
Sequence of Hepatocyte nuclear factor 4-alpha (Homo sapiens) (P41235 whole entry, looked up, the tested form may be a part): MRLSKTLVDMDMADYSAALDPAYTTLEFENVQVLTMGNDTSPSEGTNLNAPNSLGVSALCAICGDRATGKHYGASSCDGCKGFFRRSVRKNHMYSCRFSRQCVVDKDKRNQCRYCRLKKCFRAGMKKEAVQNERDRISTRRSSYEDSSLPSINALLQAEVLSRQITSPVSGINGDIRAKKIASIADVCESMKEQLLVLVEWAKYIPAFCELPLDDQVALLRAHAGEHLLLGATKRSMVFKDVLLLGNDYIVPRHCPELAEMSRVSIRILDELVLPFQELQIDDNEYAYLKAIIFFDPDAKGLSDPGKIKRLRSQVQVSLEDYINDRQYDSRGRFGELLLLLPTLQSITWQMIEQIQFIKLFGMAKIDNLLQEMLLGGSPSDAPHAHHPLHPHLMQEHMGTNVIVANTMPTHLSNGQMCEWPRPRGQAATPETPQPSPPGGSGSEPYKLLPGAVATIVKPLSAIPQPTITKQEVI
Sequence of Oxysterols receptor LXR-beta (Homo sapiens) (P55055 whole entry, looked up, the tested form may be a part): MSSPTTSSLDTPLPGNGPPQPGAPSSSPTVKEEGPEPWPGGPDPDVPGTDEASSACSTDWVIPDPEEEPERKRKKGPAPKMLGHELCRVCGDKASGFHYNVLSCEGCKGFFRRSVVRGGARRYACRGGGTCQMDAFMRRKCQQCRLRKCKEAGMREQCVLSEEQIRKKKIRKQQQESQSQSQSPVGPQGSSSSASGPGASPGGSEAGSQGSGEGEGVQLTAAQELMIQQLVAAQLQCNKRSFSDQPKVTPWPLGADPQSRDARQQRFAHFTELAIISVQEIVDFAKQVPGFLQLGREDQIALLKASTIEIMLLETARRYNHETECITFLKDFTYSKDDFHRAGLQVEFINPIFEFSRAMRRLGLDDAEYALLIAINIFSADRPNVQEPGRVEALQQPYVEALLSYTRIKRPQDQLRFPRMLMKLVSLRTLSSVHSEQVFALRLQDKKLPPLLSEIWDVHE
Sequence of Transcriptional activator Myb (Homo sapiens) (P10242 whole entry, looked up): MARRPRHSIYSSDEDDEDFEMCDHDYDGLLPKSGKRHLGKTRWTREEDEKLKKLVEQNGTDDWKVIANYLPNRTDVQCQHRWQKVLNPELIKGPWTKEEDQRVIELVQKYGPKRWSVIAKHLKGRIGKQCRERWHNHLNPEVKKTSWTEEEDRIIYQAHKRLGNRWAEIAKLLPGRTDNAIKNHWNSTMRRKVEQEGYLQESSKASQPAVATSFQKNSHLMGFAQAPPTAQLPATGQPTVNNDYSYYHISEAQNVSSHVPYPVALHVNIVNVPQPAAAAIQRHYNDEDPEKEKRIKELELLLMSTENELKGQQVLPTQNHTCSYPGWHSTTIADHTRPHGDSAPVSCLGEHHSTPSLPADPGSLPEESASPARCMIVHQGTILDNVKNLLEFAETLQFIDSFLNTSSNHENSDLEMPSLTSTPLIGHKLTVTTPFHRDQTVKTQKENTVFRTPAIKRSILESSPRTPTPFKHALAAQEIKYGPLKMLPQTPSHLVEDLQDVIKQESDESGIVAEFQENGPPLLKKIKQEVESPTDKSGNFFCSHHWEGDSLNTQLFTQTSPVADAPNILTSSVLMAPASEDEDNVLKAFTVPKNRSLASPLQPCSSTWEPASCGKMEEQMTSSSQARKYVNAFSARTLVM
Sequence of Nuclear respiratory factor 1 (Homo sapiens) (Q16656 whole entry, looked up): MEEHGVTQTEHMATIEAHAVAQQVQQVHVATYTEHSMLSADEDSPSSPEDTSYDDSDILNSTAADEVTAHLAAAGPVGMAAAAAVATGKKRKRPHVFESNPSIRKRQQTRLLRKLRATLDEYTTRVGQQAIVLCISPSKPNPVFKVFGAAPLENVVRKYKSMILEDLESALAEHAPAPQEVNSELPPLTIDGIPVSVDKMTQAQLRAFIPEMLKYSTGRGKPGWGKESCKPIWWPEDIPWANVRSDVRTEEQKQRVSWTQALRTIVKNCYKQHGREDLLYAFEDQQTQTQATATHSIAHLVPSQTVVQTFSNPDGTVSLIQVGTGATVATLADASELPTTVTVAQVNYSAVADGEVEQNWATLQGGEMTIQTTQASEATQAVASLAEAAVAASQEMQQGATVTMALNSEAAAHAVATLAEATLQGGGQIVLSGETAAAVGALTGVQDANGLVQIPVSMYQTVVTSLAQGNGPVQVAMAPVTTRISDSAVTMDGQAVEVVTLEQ
Sequence of Nuclear receptor subfamily 4 group A member 2 (Homo sapiens) (P43354 whole entry, looked up): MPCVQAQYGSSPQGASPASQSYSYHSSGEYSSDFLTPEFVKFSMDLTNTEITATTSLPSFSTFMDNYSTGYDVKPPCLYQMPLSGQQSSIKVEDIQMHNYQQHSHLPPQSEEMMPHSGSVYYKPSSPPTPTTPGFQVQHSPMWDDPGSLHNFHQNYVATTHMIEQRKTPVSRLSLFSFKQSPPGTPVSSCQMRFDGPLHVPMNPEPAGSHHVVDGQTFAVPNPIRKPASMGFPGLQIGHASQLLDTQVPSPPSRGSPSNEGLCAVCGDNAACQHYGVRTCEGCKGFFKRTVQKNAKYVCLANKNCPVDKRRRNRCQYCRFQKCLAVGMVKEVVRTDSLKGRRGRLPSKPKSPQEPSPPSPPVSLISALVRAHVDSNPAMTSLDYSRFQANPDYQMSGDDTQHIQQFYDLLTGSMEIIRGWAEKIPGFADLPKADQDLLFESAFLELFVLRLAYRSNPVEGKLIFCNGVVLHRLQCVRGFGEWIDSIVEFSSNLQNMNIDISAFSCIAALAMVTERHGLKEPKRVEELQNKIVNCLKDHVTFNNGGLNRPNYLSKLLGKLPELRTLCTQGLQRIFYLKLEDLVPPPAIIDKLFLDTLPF

NCC1(Cc2noc(=O)[nH]2)CCCCC1
inactive: [1] | [2] | [3] | [4] | [5]

Cc1ccc(Cl)cc1
not listed: [1] | [9]
inactive: all other assays above

c1cc(-c2ccncc2)ccn1
inactive: [1] | [7] | [3] | [4] | [5]

CC(C)(C)c1cc(O)c(C(C)(C)C)cc1O
active: [4] 162 µM | [5] 30.6 µM
not listed: [7] | [9]
inactive: all other assays above

O=c1c(O)c(-c2ccc(O)c(O)c2)oc2cc(O)cc(O)c12
not listed: [2] | [7] | [9]
inactive: all other assays above

CCCCC(CC)COC(=O)CC(C(=O)OCC(CC)CCCC)S(=O)(=O)O (configuration not stated)
inactive: [1] | [2] | [3] | [4] | [5]

COCCOC[C@H](CC1(C(=O)NC2CCC(C(=O)O)CC2)CCCC1)C(=O)Oc1ccc2c(c1)CCC2 (some centres not stated)
inactive: [6] | [2] | [3] | [4] | [5]

CCCCCC(=O)O
not listed: [1] | [8] | [9]
inactive: all other assays above

CCOc1ccc2c(c1)C(C)=CC(C)(C)N2
active: [1] 38.2 µM | [9] 124 µM | [3] 183 µM | [4] 133 µM | [5] 166 µM
inactive: [6] | [7] | [8]

Cc1ccc(C(C)C)c(O)c1
not listed: [1] | [8] | [9]
inactive: all other assays above

O=C(OCCCCCOC(=O)c1ccccc1)c1ccccc1
inactive: [1] | [7] | [3] | [4] | [5]

C1CCC(SSC2CCCCC2)CC1
inactive: [1] | [6] | [2] | [3] | [4]
active: [5] 161 µM

COc1cccc2c1C(=O)c1c(O)c3c(c(O)c1C2=O)C[C@@](O)(C(=O)CO)C[C@@H]3O[C@H]1C[C@H](N)[C@H](O)[C@H](C)O1
inactive: [1] | [6] | [3] | [4] | [5]

COC(=O)c1ccc(O)cc1
not listed: [7] | [9]
inactive: all other assays above

CC1=C(/C=C/C(C)=C/C=C/C(C)=C/CO)C(C)(C)CCC1
not listed: [1] | [7] | [9]
inactive: all other assays above

CNC(=O)[C@H]1O[C@@H](n2cnc3c(NCc4cc(Cl)ccc4OCc4cc(C)no4)ncnc32)[C@H](O)[C@@H]1N
inactive: [1] | [2] | [3] | [4] | [5]

Nc1ccc2c(c1)C(=O)c1ccccc1C2=O
inactive: [6] | [2] | [3] | [4] | [5]

CC(=O)OCCOCCOCCOC(C)=O
inactive: [6] | [2] | [3] | [4] | [5]

CN1CCCC1=O
not listed: [7] | [8]
inactive: all other assays above

FC(F)(F)C(F)(F)C(F)(F)C(F)(F)C(F)(F)C(F)(F)CCI
not listed: [7] | [9]
inactive: all other assays above

COc1ccc2c(c1)c(CC(=O)O)c(C)n2C(=O)c1ccc(Cl)cc1
inactive: [1] | [8] | [3] | [4] | [5]

Oc1ccc2c(c1)OC[C@@H](N1CCC(O)(c3ccc(F)cc3)CC1)[C@H]2O
inactive: [7] | [2] | [3] | [4] | [5]
